Compounds without any hit were thinned out: in the full panel of roughly 79,000, 15% have a hit. Calls of active or inactive are those of the source. Cut-off read from the data, not from the text of the source: active = growth inhibition above about 70%; inactive = the rest.
Experiments:
[1] = NCI Yeast Anticancer Drug Screen. Data for the rad50 strain (AID 155);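 note: 0% = growth of vehicle-only cultures of the same strain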; details: S. cerevisiae rad50 strain growth inhibition, active compounds read high
Procedure, shortened: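 Genetically altered yeast (DNA repair pathway); compound treatment; growth inhibition vs vehicle ctrl.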

[2] = NCI Yeast Anticancer Drug Screen. Data for the mec2-1 strain (AID 157); details: S. cerevisiae mec2-1 strain, active compounds read high
Procedure, shortened: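 Each compound was tested on mec2-1 yeast, a strain altered in DNA damage repair or cell cycle control. Growth inhibition is reported relative to vehicle.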

[3] = NCI Yeast Anticancer Drug Screen. Data for the sgs1 mgt1 strain (AID 161);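 note: 0% = growth of cultures given vehicle only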; details: S. cerevisiae sgs1 mgt1 strain, active compounds read high
Procedure, shortened: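 Mutant yeast exposed to compound; growth scored against vehicle-only wells.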

[4] = NCI Yeast Anticancer Drug Screen. Data for the cln2 rad14 strain (AID 165);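 note: 0% = growth equal to vehicle treated cultures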; details: S. cerevisiae cln2 rad14 strain, active compounds read high
Procedure, shortened: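 Test compounds were added to cln2 rad14 yeast cultures; inhibition of growth was then determined by comparison with vehicle treatment.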

[5] = NCI Yeast Anticancer Drug Screen. Data for the bub3 strain (AID 167); details: S. cerevisiae bub3 mutant strain, active compounds read high
Procedure, shortened: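 Yeast carrying a defined mutation is treated with each compound, and growth is compared with that of vehicle-exposed cells to give inhibition.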

[6] = NCI Yeast Anticancer Drug Screen. Data for the mlh1 rad18 strain (AID 175); details: S. cerevisiae mlh1 rad18 strain growth inhibition, active compounds read high
Procedure, shortened: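 Inhibition values reflect reduced growth of mutant yeast versus vehicle-treated controls following compound exposure; the mutations affect DNA damage repair.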

[7] = at 5.0 µM (retest, dose inferred, filed as 0.5)
[8] = at 50.0 µM (retest, dose inferred, filed as 5.0)

Measured: growth inhibition

CCCCCCCCCCCC[N+](C)(CCS(=O)(=O)[O-])Cc1ccccc1 (stereo unspecified)
active: [1]; at 50.0 µM 98.2% | [2]; [8] 74% | [2]; at 50.0 µM 99.2% | [4]; at 50.0 µM 77.5% | [5]; at 50.0 µM 72.1% | [6]; [8] 97% | [6]; at 50.0 µM 99.2%
inactive: [1]; [7] -1% | [1]; [8] 51% | [2]; [7] 6% | [3]; [7] 1% | [3]; [8] 36% | [3]; at 50.0 µM 41.9% | [4]; [7] 2% | [4]; [8] 66% | [5]; [7] -2% | [5]; [8] 61% | [6]; [7] -2%

CCCCCCCCCCCCCCCCN(C)c1ccc(S(=O)(=O)O)cc1[N+](=O)[O-]
active: [1]; at 50.0 µM 85.5% | [2]; [8] 71% | [2]; at 50.0 µM 89% | [3]; at 50.0 µM 90.5% | [5]; [8] 79% | [5]; at 50.0 µM 88.3% | [6]; [8] 73% | [6]; at 50.0 µM 80.1%
inactive: [1]; [7] 43% | [1]; [8] 67% | [2]; [7] 37% | [3]; [7] 50% | [3]; [8] 62% | [4]; [7] 24% | [4]; [8] 48% | [4]; at 50.0 µM 68.6% | [5]; [7] 60% | [6]; [7] 59%

CCCCCCCCCCCC(=O)N(CC)CC
active: [1]; [8] 99% | [1]; at 50.0 µM 99.8% | [2]; [8] 99% | [2]; at 50.0 µM 99.9% | [3]; [8] 100% | [3]; at 50.0 µM 99.8% | [4]; [8] 99% | [4]; at 50.0 µM 99% | [5]; [8] 100% | [5]; at 50.0 µM 99.7% | [6]; [8] 99% | [6]; at 50.0 µM 99.8%
inactive: [1]; [7] -3% | [2]; [7] 1% | [3]; [7] -4% | [4]; [7] -1% | [5]; [7] 2% | [6]; [7] 14%

O=C(O)CC(NC(=O)CP(=O)(O)O)C(=O)O.[NH-]C1CCCCC1[NH-].[Pt+2] (stereo unspecified)
inactive: [1]; [7] 30% | [1]; [8] 24% | [1]; at 50.0 µM -2.95% | [2]; [7] 2% | [2]; [8] 3% | [2]; at 50.0 µM -27.1% | [3]; [7] 26% | [3]; [8] 11% | [3]; at 50.0 µM -27.9% | [4]; [7] 22% | [4]; [8] 16% | [4]; at 50.0 µM 20.8% | [5]; [7] 18% | [5]; [8] 23% | [5]; at 50.0 µM -12.2% | [6]; [7] 18% | [6]; [8] 2% | [6]; at 50.0 µM -23.1%

CC(O)(CO)CC(C)(O)CO (stereo unspecified)
inactive: [1]; [7] -2% | [1]; [8] -10% | [1]; at 50.0 µM 12.9% | [2]; [7] 3% | [2]; [8] -6% | [2]; at 50.0 µM -7.2% | [3]; [7] -1% | [3]; [8] -9% | [3]; at 50.0 µM 1.8% | [4]; [7] -2% | [4]; [8] -14% | [5]; [7] 2% | [5]; [8] -1% | [5]; at 50.0 µM -1.05% | [6]; [7] 1% | [6]; [8] -11% | [6]; at 50.0 µM -7.45%
active: [4]; at 50.0 µM 77%

Cc1cc2nc3n(c2cc1C)C(c1c(F)cccc1F)SC3 (stereo unspecified)
inactive: [1]; [7] 25% | [1]; [8] 24% | [1]; at 50.0 µM -6.85% | [2]; [7] 16% | [2]; [8] 12% | [2]; at 50.0 µM -14.7% | [3]; [7] 27% | [3]; [8] 24% | [3]; at 50.0 µM 9.1% | [4]; [7] 12% | [4]; [8] 23% | [4]; at 50.0 µM -6.1% | [5]; [7] 26% | [5]; [8] 25% | [5]; at 50.0 µM 30.5% | [6]; [7] 26% | [6]; [8] 22% | [6]; at 50.0 µM -0.35%

COc1cccc(=O)cc1
inactive: [1]; [7] 5% | [2]; [7] 12% | [2]; [8] 51% | [2]; at 50.0 µM 26.4% | [3]; [7] 11% | [4]; [7] 7% | [4]; [8] 32% | [4]; at 50.0 µM 19.4% | [5]; [7] 3% | [6]; [7] 3%
active: [1]; [8] 86% | [1]; at 50.0 µM 83.3% | [3]; [8] 83% | [3]; at 50.0 µM 93.5% | [5]; [8] 85% | [5]; at 50.0 µM 92.9% | [6]; [8] 94% | [6]; at 50.0 µM 76.4%

Cc1c2ccncc2c(C)c2c1[nH]c1ccc(OCCN(C)C)cc12
active: [1]; [8] 93% | [1]; at 50.0 µM 99% | [2]; at 50.0 µM 77.3% | [3]; at 50.0 µM 93.3% | [4]; at 50.0 µM 71.8% | [5]; at 50.0 µM 88.9% | [6]; at 50.0 µM 96.3%
inactive: [1]; [7] 28% | [2]; [7] 5% | [2]; [8] 43% | [3]; [7] 5% | [3]; [8] 53% | [4]; [7] 7% | [4]; [8] 40% | [5]; [7] 4% | [5]; [8] 32% | [6]; [7] 7% | [6]; [8] 51%

CCCCCCCCCCCCCCCCN[Si](NCCCCCCCCCCCCCCCC)(NCCCCCCCCCCCCCCCC)NCCCCCCCCCCCCCCCC
active: [1]; [7] 97% | [1]; [8] 96% | [1]; at 50.0 µM 85.5% | [2]; [7] 99% | [2]; [8] 96% | [2]; at 50.0 µM 83.4% | [3]; [7] 99% | [3]; [8] 96% | [3]; at 50.0 µM 88.2% | [4]; [7] 98% | [4]; [8] 95% | [4]; at 50.0 µM 85.5% | [5]; [7] 99% | [5]; [8] 97% | [5]; at 50.0 µM 86% | [6]; [7] 97% | [6]; [8] 95% | [6]; at 50.0 µM 83.9%

CCCCCCCCc1ccc2c3ccccc3c3ccccc3c2c1
inactive: [1]; [7] -9% | [1]; [8] -12% | [2]; [7] -19% | [2]; [8] -5% | [2]; at 50.0 µM 60.4% | [3]; [7] -19% | [3]; [8] -3% | [3]; at 50.0 µM 65.8% | [4]; [7] -1% | [4]; [8] -12% | [4]; at 50.0 µM 3.05% | [5]; [7] -1% | [5]; [8] -10% | [5]; at 50.0 µM 8.65% | [6]; [7] 23% | [6]; [8] 6% | [6]; at 50.0 µM 58.9%
active: [1]; at 50.0 µM 76.8%

CCN(CC)CCNc1ccc(C)c2oc3ccc(O)cc3c(=O)c12
inactive: [1]; [7] 39% | [2]; [7] 27% | [2]; [8] 29% | [3]; [7] -1% | [3]; [8] 29% | [4]; [7] 1% | [4]; [8] 22% | [4]; at 50.0 µM 25.1% | [5]; [7] -4% | [5]; [8] 41% | [6]; [7] -1% | [6]; [8] 43%
active: [1]; [8] 96% | [1]; at 50.0 µM 99% | [2]; at 50.0 µM 75.5% | [3]; at 50.0 µM 81.5% | [5]; at 50.0 µM 81.7% | [6]; at 50.0 µM 95.8%

O=S1(=O)c2ccccc2C(=NO)c2ccccc21
inactive: [1]; [7] -5% | [1]; [8] -9% | [1]; at 50.0 µM -7.95% | [2]; [7] -3% | [2]; [8] -26% | [2]; at 50.0 µM 13.2% | [3]; [7] -7% | [3]; [8] -21% | [3]; at 50.0 µM -15.4% | [4]; [7] 3% | [4]; [8] 0% | [4]; at 50.0 µM 66% | [5]; [7] -1% | [5]; [8] -17% | [5]; at 50.0 µM 7.7% | [6]; [7] -3% | [6]; [8] -21% | [6]; at 50.0 µM -3.55%
